Assay results from PubChem BioAssay AID1159580 (chemical genetic matrix, 2015).
Values joined by “and” are separate entries in the source; they are usually repeats but may differ in a detail not shown here. Equal entries are not always repeated. Among all 5,500 compounds or so, about 2,000 (36%) were called active. Another 18% or so got no clear call; they are omitted. Some of the results follow. A number with no mark means an inactive call. Cut-off read from the data, not from the text of the source: active = normalized growth mostly below about 0.91 (no sharp cut-off); inconclusive = no clear call, values can overlap the other calls; inactive = mostly above about 0.92.

Assay: chemical genetic growth profiling, strain panel (AID 1159580);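 note: tested at 20 µM; growth read once vehicle control cultures reached saturation at 30 °C; 1 = growth at the plate median or of vehicle wells; lower values mean less growth of the strain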
Settings: S. cerevisiae deletion strains, growth OD

SMILES: C=CC(C1=CC(=O)C=CC1=O)c1ccccc1 (stereo unspecified)
- normalized growth (locus YAL021C, strain ccr4, active compounds read low): 1.01
- normalized growth (locus YAL026C, strain drs2, active compounds read low): 0.983
- normalized growth (locus YAL030W, strain snc1, active compounds read low): 1
- normalized growth (locus YBL061C, strain skt5, active compounds read low): 1
- normalized growth (locus YBR009C, strain hhf1, active compounds read low): 0.995
- normalized growth (locus YBR021W, strain FUR4, active compounds read low): 0.982
- normalized growth (locus YBR023C, strain chs3, active compounds read low): 1.01
- normalized growth (locus YBR171W, strain sec66, active compounds read low): 1.02
- normalized growth (locus YBR229C, strain ROT2, active compounds read low): 0.974
- normalized growth (locus YBR231C, strain swc5, active compounds read low): 1.01
- normalized growth (locus YBR279W, strain paf1, active compounds read low): 0.993
- normalized growth (locus YCL011C, strain gbp2, active compounds read low): 1.01
- normalized growth (locus YCL016C, strain dcc1, active compounds read low): 0.994
- normalized growth (locus YCL029C, strain bik1, active compounds read low): 1
- normalized growth (locus YCL061C, strain MRC1, active compounds read low): 0.993
- normalized growth (locus YCL069W, strain vba3, active compounds read low): 1
- normalized growth (locus YCR088W, strain abp1, active compounds read low): 1.01
- normalized growth (locus YDL005C, strain med2, active compounds read low): 1.01
- normalized growth (locus YDL035C, strain GPR1, active compounds read low): 0.937
- normalized growth (locus YDL040C, strain nat1, active compounds read low): 0.989
- normalized growth (locus YDL074C, strain BRE1, active compounds read low): 0.916
- normalized growth (locus YDL101C, strain DUN1, active compounds read low): 0.96
- normalized growth (locus YDL134C, strain PPH21, active compounds read low): 0.863 (active)
- normalized growth (locus YDL185W, strain tfp1, active compounds read low): 0.994
- normalized growth (locus YDL192W, strain arf1, active compounds read low): 0.956
- normalized growth (locus YDR001C, strain nth1, active compounds read low): 1.01
- normalized growth (locus YDR069C, strain doa4, active compounds read low): 1.01
- normalized growth (locus YDR101C, strain arx1, active compounds read low): 0.977
- normalized growth (locus YDR137W, strain rgp1, active compounds read low): 0.961
- normalized growth (locus YDR159W, strain sac3, active compounds read low): 1.03
- normalized growth (locus YDR162C, strain NBP2, active compounds read low): 0.778 (active)
- normalized growth (locus YDR195W, strain ref2): 1.01
- normalized growth (locus YDR297W, strain sur2, active compounds read low): 0.996
- normalized growth (locus YDR318W, strain mcm21, active compounds read low): 0.953
- normalized growth (locus YDR334W, strain swr1, active compounds read low): 1.01
- normalized growth (locus YDR335W, strain msn5, active compounds read low): 0.999
- normalized growth (locus YDR388W, active compounds read low): 0.991
- normalized growth (locus YDR392W, strain spt3, active compounds read low): 0.917
- normalized growth (locus YDR502C, strain sam2, active compounds read low): 0.95
- normalized growth (locus YEL003W, strain gim4, active compounds read low): 0.982
- normalized growth (locus YEL037C, strain rad23, active compounds read low): 1.01
- normalized growth (locus YEL061C, strain CIN8 (second series), active compounds read low): 1.01
- normalized growth (locus YEL061C, strain CIN8, active compounds read low): 0.974
- normalized growth (locus YER015W, strain faa2, active compounds read low): 0.996
- normalized growth (locus YER016W, strain bim1, active compounds read low): 1
- normalized growth (locus YER110C, active compounds read low): 0.98
- normalized growth (locus YER111C, strain swi4, active compounds read low): 1
- normalized growth (locus YER155C, strain BEM2 (second series), active compounds read low): 0.895
- normalized growth (locus YER155C, strain BEM2, active compounds read low): 1.01
- normalized growth (locus YER167W, strain BCK2, active compounds read low): 0.947
- normalized growth (locus YFR010W, strain ubp6, active compounds read low): 1
- normalized growth (locus YGL078C, strain dbp3, active compounds read low): 0.995
- normalized growth (locus YGL086W, strain mad1, active compounds read low): 0.927 (active)
- normalized growth (locus YGL167C, strain pmr1, active compounds read low): 1.01
- normalized growth (locus YGL173C, strain kem1, active compounds read low): 1
- normalized growth (locus YGL227W, strain vid30, active compounds read low): 1.01
- normalized growth (locus YGL240W, strain doc1, active compounds read low): 0.964
- normalized growth (locus YGL248W, strain PDE1, active compounds read low): 0.907
- normalized growth (locus YGL253W, strain hxk2, active compounds read low): 1.02
- normalized growth (locus YGR078C, strain PAC10, active compounds read low): 0.805 (active)
- normalized growth (locus YGR135W, strain pre9, active compounds read low): 0.931
- normalized growth (locus YGR229C, strain SMI1, active compounds read low): 0.722 (active)
- normalized growth (locus YGR252W, strain gcn5, active compounds read low): 0.952
- normalized growth (locus YHR013C, strain ard1, active compounds read low): 1.04
- normalized growth (locus YHR027C, strain rpn1, active compounds read low): 1.01
- normalized growth (locus YHR030C, strain SLT2, active compounds read low): 0.984 and 1.06
- normalized growth (locus YHR079C, strain IRE1 (second series), active compounds read low): 0.98
- normalized growth (locus YHR079C, strain IRE1, active compounds read low): 1.02
- normalized growth (locus YHR094C, strain hxt1, active compounds read low): 0.993
- normalized growth (locus YHR129C, strain ARP1, active compounds read low): 0.957
- normalized growth (locus YHR142W, strain chs7, active compounds read low): 1.01
- normalized growth (locus YHR200W, strain rpn10, active compounds read low): 0.963
- normalized growth (locus YIL066C, strain RNR3, active compounds read low): 0.875
- normalized growth (locus YIL073C, strain SPO22, active compounds read low): 0.916
- normalized growth (locus YIL125W, strain kgd1, active compounds read low): 0.998
- normalized growth (locus YIR030C, strain dcg1, active compounds read low): 0.972
- normalized growth (locus YJL092W, strain hpr5, active compounds read low): 1.01
- normalized growth (locus YJL095W, strain BCK1 (second series), active compounds read low): 1.01
- normalized growth (locus YJL095W, strain BCK1, active compounds read low): 0.891 and 1.06
- normalized growth (locus YJL115W, strain asf1, active compounds read low): 1.01
- normalized growth (locus YJL129C, strain trk1, active compounds read low): 1.04
- normalized growth (locus YJL134W, strain LCB3, active compounds read low): 0.99
- normalized growth (locus YJL154C, strain vps35, active compounds read low): 0.997
- normalized growth (locus YJL164C, strain tpk1, active compounds read low): 0.984
- normalized growth (locus YJL166W, strain qcr8, active compounds read low): 0.991
- normalized growth (locus YJL168C, strain set2, active compounds read low): 0.992
- normalized growth (locus YJL187C, strain SWE1 (second series), active compounds read low): 0.937
- normalized growth (locus YJL187C, strain SWE1, active compounds read low): 1
- normalized growth (locus YJR043C, strain POL32, active compounds read low): 0.889
- normalized growth (locus YJR066W, strain TOR1, active compounds read low): 1
- normalized growth (locus YJR075W, strain HOC1, active compounds read low): 0.929
- normalized growth (locus YKL009W, strain mrt4, active compounds read low): 0.956
- normalized growth (locus YKL068W, active compounds read low): 1.05
- normalized growth (locus YKL085W, strain MDH1 (second series), active compounds read low): 0.978
- normalized growth (locus YKL085W, strain MDH1, active compounds read low): 0.978
- normalized growth (locus YKL160W, strain elf1, active compounds read low): 0.987
- normalized growth (locus YKR001C, strain vps1, active compounds read low): 0.887 (active)
- normalized growth (locus YKR026C, strain gcn3, active compounds read low): 1.01
- normalized growth (locus YKR091W, strain srl3, active compounds read low): 1.01
- normalized growth (locus YLL001W, strain dnm1, active compounds read low): 0.978
- normalized growth (locus YLL026W, active compounds read low): 1
- normalized growth (locus YLL041C, strain sdh2, active compounds read low): 1.01
- normalized growth (locus YLR027C, strain aat2, active compounds read low): 1.01
- normalized growth (locus YLR039C, strain RIC1, active compounds read low): 0.64 (active)
- normalized growth (locus YLR058C, strain SHM2, active compounds read low): 0.958
- normalized growth (locus YLR102C, strain apc9, active compounds read low): 0.978
- normalized growth (locus YLR113W, strain HOG1, active compounds read low): 1.02
- normalized growth (locus YLR221C, strain rsa3, active compounds read low): 0.992
- normalized growth (locus YLR258W, strain gsy2, active compounds read low): 1.01
- normalized growth (locus YLR262C, strain YPT6 (second series), active compounds read low): 0.969
- normalized growth (locus YLR262C, strain YPT6, active compounds read low): 0.551 (active)
- normalized growth (locus YLR268W, strain sec22, active compounds read low): 0.925
- normalized growth (locus YLR320W, strain mms22, active compounds read low): 0.983
- normalized growth (locus YLR330W, strain CHS5, active compounds read low): 0.882 (active)
- normalized growth (locus YLR342W, strain FKS1 (second series), active compounds read low): 0.794
- normalized growth (locus YLR342W, strain FKS1, active compounds read low): 1.02
- normalized growth (locus YLR357W, strain rsc2, active compounds read low): 0.988
- normalized growth (locus YLR370C, strain arc18, active compounds read low): 1.01
- normalized growth (locus YLR371W, strain rom2, active compounds read low): 0.973
- normalized growth (locus YLR384C, strain iki3, active compounds read low): 1.01
- normalized growth (locus YLR418C, strain cdc73, active compounds read low): 0.823 (active)
- normalized growth (locus YML016C, strain PPZ1, active compounds read low): 0.976
- normalized growth (locus YML032C, strain rad52, active compounds read low): 0.965
- normalized growth (locus YML120C, strain ndi1, active compounds read low): 0.998
- normalized growth (locus YML124C, strain tub3, active compounds read low): 0.971
- normalized growth (locus YMR058W, strain fet3, active compounds read low): 1
- normalized growth (locus YMR078C, strain ctf18, active compounds read low): 0.963
- normalized growth (locus YMR125W, strain sto1, active compounds read low): 1.02
- normalized growth (locus YMR129W, active compounds read low): 1
- normalized growth (locus YMR205C, strain PFK2, active compounds read low): 0.997
- normalized growth (locus YMR223W, strain ubp8, active compounds read low): 0.971
- normalized growth (locus YMR231W, strain pep5, active compounds read low): 0.986
- normalized growth (locus YMR263W, strain SAP30, active compounds read low): 0.966
- normalized growth (locus YMR307W, strain GAS1, active compounds read low): 0.966
- normalized growth (locus YNL067W, strain RPL9B, active compounds read low): 0.943
- normalized growth (locus YNL071W, strain lat1, active compounds read low): 1.01
- normalized growth (locus YNL153C, strain GIM3, active compounds read low): 0.93
- normalized growth (locus YNL183C, strain NPR1, active compounds read low): 0.975
- normalized growth (locus YNL209W, strain ssb2, active compounds read low): 0.996
- normalized growth (locus YNL233W, strain BNI4, active compounds read low): 0.815 (active)
- normalized growth (locus YNL248C, strain rpa49, active compounds read low): 0.986
- normalized growth (locus YNL250W, strain rad50, active compounds read low): 1
- normalized growth (locus YNL271C, strain bni1, active compounds read low): 0.979
- normalized growth (locus YNL298W, strain CLA4, active compounds read low): 0.982
- normalized growth (locus YNL307C, strain MCK1, active compounds read low): 0.674 (active)
- normalized growth (locus YNL322C, strain KRE1 (second series), active compounds read low): 1.01
- normalized growth (locus YNL322C, strain KRE1, active compounds read low): 0.945
- normalized growth (locus YNR049C, strain mso1, active compounds read low): 1.02
- normalized growth (locus YNR052C, strain pop2, active compounds read low): 0.997
- normalized growth (locus YOL012C, strain htz1): 0.678
- normalized growth (locus YOL147C, strain pex11, active compounds read low): 0.975
- normalized growth (locus YOR001W, strain rrp6, active compounds read low): 0.997
- normalized growth (locus YOR061W, strain CKA2, active compounds read low): 0.978
- normalized growth (locus YOR069W, strain VPS5, active compounds read low): 0.982
- normalized growth (locus YOR070C, strain gyp1, active compounds read low): 0.981
- normalized growth (locus YOR080W, strain dia2, active compounds read low): 1
- normalized growth (locus YOR083W, strain WHI5, active compounds read low): 0.981
- normalized growth (locus YOR106W, strain vam3, active compounds read low): 0.981
- normalized growth (locus YOR136W, strain idh2, active compounds read low): 1
- normalized growth (locus YOR144C, strain elg1, active compounds read low): 0.975
- normalized growth (locus YOR184W, strain ser1, active compounds read low): 0.811 (active)
- normalized growth (locus YOR231W, strain MKK1, active compounds read low): 1.04
- normalized growth (locus YOR265W, strain rbl2, active compounds read low): 1.02
- normalized growth (locus YOR270C, strain vph1, active compounds read low): 0.973
- normalized growth (locus YOR290C, strain snf2, active compounds read low): 0.962
- normalized growth (locus YOR316C, strain cot1, active compounds read low): 0.993
- normalized growth (locus YPL051W, strain arl3, active compounds read low): 0.978
- normalized growth (locus YPL078C, strain atp4, active compounds read low): 0.968
- normalized growth (locus YPL106C, strain sse1, active compounds read low): 1.02
- normalized growth (locus YPL240C, strain hsp82, active compounds read low): 1
- normalized growth (locus YPL256C, strain CLN2, active compounds read low): 1.05
- normalized growth (locus YPR119W, strain clb2, active compounds read low): 0.975
- normalized growth (locus YPR141C, strain kar3, active compounds read low): 0.991
- normalized growth (locus YPR163C, strain tif3, active compounds read low): 0.849 (active)
- normalized growth (locus YPR167C, strain met16, active compounds read low): 0.963
- normalized growth (strain wtn01, active compounds read low): 0.931
